Test results: PubChem BioAssay (Tox21)
Records with an inconclusive call do not appear. Values without a mark were called inactive. The source made the active and inactive calls. Calls come from the whole dose curve; as a rule, active = well fitted inhibition curve with a large enough effect in the repeat runs; inconclusive = weak or mixed curves; inactive = no such curve, though single readings can be large or run the other way.
% is set by controls: 0 for no effect and ±100 for the full control effect; potency is the fitted concentration of half-maximal effect.

Each compound was assayed against Estrogen receptor (Homo sapiens) (UniProt P03372) (assay: qHTS assay to identify small molecule antagonists of the estrogen receptor alpha (ER-alpha) signaling pathway using the BG1 cell line in the presence of 0.1 nM 17-beta-estradiol (AID 1259244; note: nearly all actives have a fitted effect of over 50% in size)). Conditions: VM7Luc4E2 (BG1) ERE-luciferase, antagonist mode, 0.1 nM E2, 22 h; series mostly up to 92.4 µM; activity change, negative = inhibition: at the top concentration.
Estrogen receptor (Homo sapiens), sequence (P03372 whole entry, looked up): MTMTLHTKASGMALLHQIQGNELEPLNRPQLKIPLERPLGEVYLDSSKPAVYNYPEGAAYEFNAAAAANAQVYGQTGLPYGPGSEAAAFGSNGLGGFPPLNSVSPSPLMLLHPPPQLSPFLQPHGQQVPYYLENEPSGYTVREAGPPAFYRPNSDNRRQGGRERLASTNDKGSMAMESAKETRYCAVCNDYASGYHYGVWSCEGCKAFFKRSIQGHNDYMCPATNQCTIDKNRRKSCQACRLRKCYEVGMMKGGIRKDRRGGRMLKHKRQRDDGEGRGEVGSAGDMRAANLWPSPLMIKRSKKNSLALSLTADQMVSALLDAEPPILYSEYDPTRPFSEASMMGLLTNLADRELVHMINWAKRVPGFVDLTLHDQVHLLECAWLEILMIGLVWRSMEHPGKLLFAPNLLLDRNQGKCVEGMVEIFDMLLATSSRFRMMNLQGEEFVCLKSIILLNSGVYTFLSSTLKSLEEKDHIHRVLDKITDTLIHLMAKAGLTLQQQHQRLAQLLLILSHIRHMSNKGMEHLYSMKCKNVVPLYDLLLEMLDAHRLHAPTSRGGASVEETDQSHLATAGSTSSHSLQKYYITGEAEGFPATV
Source text: National Center for Advancing Translational Sciences [NCATS]
NIH Chemical Genomics Center [NCGC]
U.S. Environmental Protection Agency [EPA]
National Institutes of Environmental Health Sciences [NIEHS]
National Toxicology Program [NTP]
U.S. Food and Drug Administration [FDA]
Estrogen receptor (ER), a member of the nuclear hormone receptor plays an important role in development, metabolic homeostasis and reproduction. Two subtypes of ER, ER-alpha and ER-beta, have similar expression patterns with some uniqueness in both types. Endocrine disrupting chemicals (EDCs) and their interactions with steroid hormone receptors like ER causes disruption of normal endocrine function. Therefore, it is important to understand the effect of environmental chemicals in ER signaling pathway. For identifying ER antagonists, VM7Luc4E2 cell line was used to screen against Tox21 compound libraries.
VM7Luc4E2 cell line (provided by Denison MS, University of California) endogenously express full-length ER-alpha and is stably transfected with a plasmid containing four estrogen responsive elements (ERE) upstream of a luciferase reporter gene. The current screening for identification of ER-alpha inhibitors against Tox21 compound libraries used lower concentration (0.1 nM) of 17beta-Estradiol as a stimulator.
Tox21 Assay Protocol Summary:
VM7Luc4E2 cells were cultured in phenol red free assay medium containing 10% charcoal stripped FBS for 5 days prior to the assay. The cells were dispensed at 4,000 cells/well in 4 uL of assay medium into white wall/solid-bottom 1536-well plates (Corning Life Sciences, Corning, NY) using a Multidrop Combi (ThermoFisher Scientific, Waltham, MA) dispenser. After the assay plates were incubated at 37C and 5% CO2 for 24 hr, 23 nL of compounds dissolved in DMSO, positive controls or DMSO only was transferred to the assay plates by a Pintool station (Kalypsys, San Diego, CA). The transfer of compounds was followed by the addition of 1 uL of 0.1 nM (final concentration) agonist (17beta-Estradiol)/assay medium using a Flying Reagent Dispenser (FRD, Aurora Discovery, San Diego, CA). The plates were incubated at 37C and 5% CO2 for 22 hr. For luciferase reporter gene assay, 4 uL of ONE-Glo reagent (Promega Corporation, Madison, WI) was added to each well using the FRD and after 30 min incubation at room temperature luminescence intensity was measured using ViewLux plate reader (PerkinElmer, Shelton, CT).
In the case of `O=[N+]([O-])C(Br)(CO)CO`, the “activity change, negative = inhibition” value is reported as -0.71%. `CN1[C@@H]2CC[C@H]1CC(OC(=O)c1cc(Cl)cc(Cl)c1)C2` (stereo not given in full) was tested, and the “activity change, negative = inhibition” value was 26.1% [at 42.5 µM]. `COC(N)=O` was tested, and the “activity change, negative = inhibition” value was -5.88%. For `CC(Cl)Cl`, the “activity change, negative = inhibition” value was 16.9%. `CCOP(=O)(OCC)SCCSCC` was tested, and the Potency was “inactive”. With `CCOc1ccc(C(C)(C)COCc2cccc(Oc3ccccc3)c2)cc1` the “activity change, negative = inhibition” value was -0.154%. For `Nc1nc(=S)[nH][nH]1`, the “activity change, negative = inhibition” value was 8.79%. `CCBr` was tested, and the “activity change, negative = inhibition” value was -0.659%. For `CO/N=C(/C(=O)OC)c1ccccc1COc1ccccc1C`, the “activity change, negative = inhibition” value was -20.2%. `C=CC(=O)OCC(C)C` was tested, and the “activity change, negative = inhibition” value was 9.74%. With `Brc1ccc(Oc2ccccc2)cc1` the “activity change, negative = inhibition” value was 4.64%. For `CCC(Cl)CCl` (stereo not given), the “activity change, negative = inhibition” value was 11.6%. `CC(C)(OO)c1ccccc1` was tested, and the “activity change, negative = inhibition” value was -17.8%. For `CC(C)=CCOc1c2occc2cc2ccc(=O)oc12`, the “activity change, negative = inhibition” value was -18.7% [at 42.5 µM]. With `CCCC(=O)Cl` the “activity change, negative = inhibition” value was 0%. With `O=C1NCN(c2ccccc2)C12CCN(CCCOc1ccc(F)cc1)CC2` the Potency was 7.5 µM (active). With `COP(=S)(Oc1cc(Cl)c(Br)cc1Cl)c1ccccc1` (stereo not given) the “activity change, negative = inhibition” value was -12.3%. For `CC(=O)C(C)(C)C`, the “activity change, negative = inhibition” value was -8.56%. For `Cl/C=C\C[N+]12CN3CN(CN(C3)C1)C2`, the “activity change, negative = inhibition” value was 2.47%. In the case of `NNC(=O)c1cccnc1`, the “activity change, negative = inhibition” value is reported as -10.8%. With `N#C/C(N)=C(/N)C#N` the “activity change, negative = inhibition” value was 17.3%. In the case of `ClCc1ccccc1`, the “activity change, negative = inhibition” value is reported as -2.83%. With `COCC(C)N(C(=O)CCl)c1c(C)csc1C` (stereo not given) the “activity change, negative = inhibition” value was -21.5%. For `O=C(NCc1cccnc1)Nc1ccc([N+](=O)[O-])cc1`, the “activity change, negative = inhibition” value was -7.25%. In the case of `C[C@H]1CNCCc2ccc(Cl)cc21`, the “activity change, negative = inhibition” value is reported as 14.1% [at 42.5 µM]. With `C=CC(=O)OCCCCO` the “activity change, negative = inhibition” value was -13%. With `COC(=O)C(Br)CBr` (stereo not given) the “activity change, negative = inhibition” value was 0.0987%. `COP(=O)(OC)O/C(=C/Cl)c1cc(Cl)c(Cl)cc1Cl` was tested, and the Potency was 57.5 µM (active). With `O=[N+]([O-])c1ccccc1CCl` the “activity change, negative = inhibition” value was 28.1%. For `COc1ccc(-c2ccccc2)cc1NNC(=O)OC(C)C`, the Potency was 71.5 µM (active). For `CCOP(=O)(OCC)O/C(=C/Cl)c1ccc(Cl)cc1Cl`, the Potency was 54.5 µM (active). `O=S1(=O)OC(c2cc(Br)c(O)c(Br)c2)(c2cc(Br)c(O)c(Br)c2)c2ccccc21` was tested, and the Potency was 17.7 µM (active). For `C(=NC1CCCCC1)=NC1CCCCC1`, the Potency was 43.3 µM (active). In the case of `C[C@]12CC[C@H]3[C@@H](CCC4=CC(=O)CC[C@@H]43)[C@@H]1CC[C@@H]2OC(=O)CCC1CCCCC1`, the “activity change, negative = inhibition” value is reported as 0.589% [at 42.5 µM]. With `CN1C(=O)C(O)N=C(c2ccccc2)c2cc(Cl)ccc21` (stereo not given) the Potency was 56.4 µM (active). `CCCCC(O)(Cn1cncn1)c1ccc(Cl)cc1Cl` (stereo not given) was tested, and the Potency was 61.1 µM (active). In the case of `Clc1cccc(SC2CCNCC2)n1`, the “activity change, negative = inhibition” value is reported as 15.5% [at 42.5 µM]. In the case of `Cn1cc[n+](C)c1` (tested in a mixture with another compound), the “activity change, negative = inhibition” value is reported as 10.9%. `O=C(O)C(F)(F)C(F)(F)C(F)(F)C(F)(F)C(F)(F)C(F)(F)C(F)(F)C(F)(F)C(F)(F)F` was tested, and the “activity change, negative = inhibition” value was 11.8%. With `CCCCCCC#N` the “activity change, negative = inhibition” value was -12.6%.
